Here are results for 54 molecules from PubChem BioAssay AID624416 (The Scripps Research Institute Molecular Screening Center, 2012).

Out of some 360,000 compounds screened, about 1,500 (0.42%) were called active. Rule as the data show it: active = inhibition above about 8.5%; inactive = the rest. This excerpt belongs to a sample that is enriched for actives.

The subject of this assay is HIV-1 gp120 / PG9 antibody interaction. Kind of assay: small molecules engaging PG9 antibody – biochemical, TR-FRET, primary screen (AID 624416). The settings on record: TR-FRET gp120-PG9 antibody binding; at 6.7 µM; active compounds read high.
As for `Nc1nc2c(Br)ccc(Br)c2cc1C(=O)NCCc1ccccc1`, the inhibition – broadly, the change of the read-out against control, counted positive when it falls – is 3.73% (inactive).
Under `CCOC(=O)CNC(=O)N(C)[C@H]1C[C@H]2c3[nH]c4c(-c5ccc6c(c5)OCO6)cccc4c3CCN2C(=O)[C@H]1[C@H](C)O` stands -0.88% (inactive); under `C=CCn1c(=NC(=O)c2cccs2)sc2cc(NC(C)=O)ccc21`, 10.5% (active); under `CCOC(=O)c1ccc(NC(=O)Cn2cnc3cc(C)c(C)cc32)cc1`, -1.34% (inactive).
To `Cc1cc(OC(=O)NCCc2ccc(F)cc2)ccc1F` belongs 0.4% (inactive); to `CCn1c(SCC(=O)Nc2cccc(F)c2)nnc1-c1cc2cc(Br)ccc2o1`, 24.2% (active).
Under `COC(=O)C1=C(C)N(Cc2cccc(C(F)(F)F)c2)C(=NCc2ccccc2)NC1c1ccccc1C(F)(F)F` (centres undefined) stands 0.63% (inactive).
Take `COC(=O)Cc1nnn2c1[C@H](C)[C@H](c1ccccc1Br)OCC2`: the inhibition was 1.33% (inactive).
On to `C[C@H](O)[C@@H]1CN2CCc3ccc(-c4ccc5c(c4)OCO5)cc3[C@@H]2C[C@@H]1N(C)C(=O)C1CCCCC1`, for which the inhibition was 2.47% (inactive).
In the case of `CCOC(=O)C1CSCCS(=O)(=O)N1Cc1ccc(Cl)cc1` (centres undefined), the inhibition was -1.82% (inactive).
To `O=C(C1=C(O)C(=O)N(Cc2ccccc2)C1c1ccco1)c1ccco1` (centres undefined) belongs 17.9% (active); to `COC(=O)C1=CN(Cc2ccc(OC)cc2)C=C(C(=O)OC)C1c1ccc(O)c(OC)c1`, -1.15% (inactive).
Under `COCc1cc(C)nc(SCC(=O)Nc2cccc(C)c2)c1C#N` stands -0.32% (inactive).
Under `COc1ccc(CCNC(=O)CSc2nnc3ccc(-c4ccncc4)nn23)cc1` stands -1.52% (inactive).
Regarding `CCn1c(SCC(=O)Nc2cc(C)ccc2C)nnc1-c1cnccn1`, the inhibition was 1.97% (inactive).
Under `C=CCN=C1NC(c2ccccc2)C(C(=O)OC)=C(C)N1Cc1ccc(C(F)(F)F)cc1` (centres undefined) stands -0.19% (inactive); under `CC1CCN(C(=O)c2ncn3c2C(=O)N[C@@H](C)C3)CC1`, -0.93% (inactive); under `N#Cc1c(N)nc2c3c(sc(=N)c2c1N)NC(=O)CC3c1ccccc1Cl` (centres undefined), 36.3% (active).
To `O=C1[C@@H](c2ccccc2)[C@@H](c2ccccc2)N1c1ccccc1` belongs -1.27% (inactive); to `CCc1ccc(C(=O)CSc2nnc(C)c(=O)[nH]2)cc1`, -0.93% (inactive).
Under `Cc1nc2nc(SCC(=O)Nc3cccc(F)c3)[nH]c2cc1Br` stands -0.51% (inactive); under `COc1ccc(-n2nnnc2SCC(=O)NCc2cccs2)cc1`, 0.22% (inactive); under `C[C@@H]1CN([C@H](C)CO)C(=O)CCCn2cc(nn2)CO[C@H]1CN(C)C(=O)Nc1ccc(N2CCCCC2)cc1`, -2.61% (inactive).
`COc1ccc(CC(=O)Nc2ccc(-c3nnc(-c4ccccc4)o3)cc2)cc1`: the inhibition is 9.44% (active).
Take `Cc1cc(NCCc2c[nH]c3ccccc23)ccc1Oc1cccnc1`: the inhibition is 0.39% (inactive).
In the case of `O=C(COc1ccc2c3c(c(=O)oc2c1)CCC3)NC1CCCCC1`, the inhibition is -0.41% (inactive).
On to `Cc1ccc(-n2c(SCC(=O)NCCC3=CCCCC3)nc3n[nH]c(C)c3c2=N)cc1Cl`, for which the inhibition is 35.7% (active).
Under `COC(=O)[C@]12C[C@H](CC(=O)NCCC(C)C)C(=O)N(CCc3ccc(OC)c(OC)c3)C1=C[C@H](C(C)(C)C)O[C@@H]2C` stands 0.69% (inactive); under `Cc1nc(N2CCN(c3ccccn3)CC2)c2c(C)c(C(=O)Nc3ccc(F)c(Cl)c3)sc2n1`, -0.31% (inactive); under `COc1ccc2ccccc2c1CNc1nnnn1C`, 0.54% (inactive).
As for `O=C(N=C1SC2CS(=O)(=O)CC2N1c1ccccc1)c1ccccc1` (centres undefined), the inhibition was -0.55% (inactive).
Under `CCCCNC(=O)CSc1nc2n[nH]c(C)c2c(=N)n1-c1cccc(Cl)c1C` stands 20.8% (active).
To `Cc1ccc(-n2nc(-c3ccco3)cc2C(=O)NCc2cccnc2)cc1` belongs 1.7% (inactive); to `COC(=O)c1cc2c(c3c4ccccc4n(S(=O)(=O)c4cccc(C)c4)c13)C(=O)N(Cc1ccccc1)C2`, 0.57% (inactive); to `COC(=O)N1Cc2ccnnc2CC1c1ccccc1Br` (centres undefined), -0.32% (inactive).
Under `Cc1ccc(-c2cc(C(=O)NCc3cn(C)nc3C)c3cc(Br)ccc3n2)cc1` stands 11.4% (active); under `CCn1c(CNC(=O)c2ccco2)nnc1SCC(=O)Nc1cccc(F)c1`, -1.17% (inactive).
For `Cc1cc2c(nc1C)CCCN2C`, the inhibition is -1.95% (inactive).
To `OC(c1nnc(-c2ccccc2)o1)c1cccs1` (centres undefined) belongs -1.12% (inactive); to `Cc1nc(NC(=O)CCC(=O)O)sc1C(=O)N(C)C`, 0.5% (inactive).
To `CCOc1ccc2cc(C#N)c(SCC(=O)OC)nc2c1` belongs 33.3% (active); to `COc1ccc(CNS(=O)(=O)c2cc(Br)ccc2Br)cc1`, 0.06% (inactive); to `O=C(C(=O)N1CCC(CNC(=O)c2cccnc2Cl)CC1)c1cccs1`, -0.43% (inactive).
To `Cc1[nH]c2ccccc2c1CC(=O)Nc1ccc(Nc2cccnc2)c(-c2cccc(Cl)c2)c1` belongs 0.12% (inactive).
Regarding `CCCC(=O)Nc1cc(OCC)c(NC(=O)NC2CCCCC2)cc1OCC`, the inhibition is -1.64% (inactive).
To `COC(=O)C1=C(C)N(Cc2ccccc2C(F)(F)F)C(=NCc2ccc(OC)cc2)NC1c1cccc(C(F)(F)F)c1` (centres undefined) belongs 24.9% (active); to `COc1cccc(CNC(=O)[C@H]2CCCN2C(=O)[C@H]2CCCN2C(=O)c2ccc(F)cc2)c1`, -1.74% (inactive).
On to `C=CCn1c(CCNC(=O)c2cccs2)n[nH]c1=S`, for which the inhibition is -0.83% (inactive).
Under `CCOC(=O)N1CCN(C(=O)C[C@H]2C[C@@]3(C(=O)OC)C(=C[C@H](C4CCCC4)O[C@@H]3C)N(Cc3ccccc3)C2=O)CC1` stands -1.34% (inactive); under `COc1ccc(S(=O)(=O)N2CCC(C(=O)N3CCCC3)CC2)cc1C`, -0.08% (inactive).
In the case of `O=C(CSc1nc(C2CC2)nc2ccccc12)Nc1ccc2c(c1)OCCO2`, the inhibition is -1.48% (inactive).
Under `COc1cccc(CNC(=O)[C@H]2CCCN2C(=O)[C@H]2CCCN2C(=O)c2cc(F)cc(F)c2)c1` stands -0.29% (inactive); under `CCOC(=O)c1c(C)[nH]c(C(=O)COc2ccc3c(c2)OCO3)c1C`, 3.13% (inactive); under `CCCc1nc(SCC(=O)Nc2ccc(S(=O)(=O)N(C)C)cc2)c2ccccc2n1`, 27% (active).
